# Data published in PMC7862700, “An all-to-all approach to the identification of sequence-specific readers for epigenetic DNA modifications on cytosine”.
# Experiments:
# Assay in all cases: DAPPL (digital affinity profiling via proximity ligation, sequencing); 10 mM Tris-HCl pH 7.5, 50 mM NaCl, 1 mM DTT, 4% glycerol, room temperature, 30 min; GST-TFs on glutathione beads, 16-mer random dsDNA library, 0.1% formaldehyde crosslink after washing; high values mean tight binding
# [1] = target: T1, FEV (Homo sapiens, UniProt Q99581 1-238); settings: protein: recombinant; tags: N-terminal GST; dsDNA, one strand shown
# T1 sequence: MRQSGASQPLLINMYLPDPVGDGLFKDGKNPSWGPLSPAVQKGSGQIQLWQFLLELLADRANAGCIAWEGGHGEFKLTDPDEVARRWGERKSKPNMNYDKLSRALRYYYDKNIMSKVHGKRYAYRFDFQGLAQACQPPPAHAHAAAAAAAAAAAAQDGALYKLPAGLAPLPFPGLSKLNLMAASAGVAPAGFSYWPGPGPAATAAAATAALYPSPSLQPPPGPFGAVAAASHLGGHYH
# How it was run: (§1)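 In yeast, human transcription factors were expressed with a GST fusion, then pulled down on glutathione beads and given DNA barcodes. Pooled with a tag-only sample, they were exposed to 200 nmole of a 16-mer random double-stranded DNA library (Tris/NaCl/DTT/glycerol buffer, room temperature, 30 min), washed, crosslinked with 0.1% formaldehyde, proximity-ligated using BsaI/T4 ligase for 1 h at 37 °C, PCR-amplified and read on an Illumina NextSeq500. Each hexamer's frequency of reads for a factor, divided by the matching frequency for the tag-only sample, gives the binding signal.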
# [2] = target: ETV5 (Homo sapiens, UniProt P41161 1-510); settings: protein: recombinant; tags: N-terminal GST; dsDNA, one strand shown
# Chain of ETV5 (P41161 whole entry): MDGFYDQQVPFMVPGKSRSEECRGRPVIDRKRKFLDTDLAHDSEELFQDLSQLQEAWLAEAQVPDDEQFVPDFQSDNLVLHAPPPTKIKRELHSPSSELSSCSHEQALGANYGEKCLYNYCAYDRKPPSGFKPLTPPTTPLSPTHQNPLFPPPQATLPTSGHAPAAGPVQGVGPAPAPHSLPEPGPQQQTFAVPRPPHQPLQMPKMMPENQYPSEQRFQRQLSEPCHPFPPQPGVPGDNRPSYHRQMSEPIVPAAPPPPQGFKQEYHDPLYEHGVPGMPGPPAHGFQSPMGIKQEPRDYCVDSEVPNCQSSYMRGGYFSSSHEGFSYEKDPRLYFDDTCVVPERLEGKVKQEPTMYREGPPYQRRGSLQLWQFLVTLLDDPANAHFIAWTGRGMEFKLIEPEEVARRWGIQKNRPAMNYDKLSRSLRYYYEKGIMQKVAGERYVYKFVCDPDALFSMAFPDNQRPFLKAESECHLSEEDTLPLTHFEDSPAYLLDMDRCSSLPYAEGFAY
# How it was run: as §1
# [3] = target: HSF1 (Homo sapiens, UniProt Q00613 1-529); settings: protein: recombinant; tags: N-terminal GST; chain copies: 3; dsDNA, one strand shown
# Chain of HSF1 (Q00613 whole entry): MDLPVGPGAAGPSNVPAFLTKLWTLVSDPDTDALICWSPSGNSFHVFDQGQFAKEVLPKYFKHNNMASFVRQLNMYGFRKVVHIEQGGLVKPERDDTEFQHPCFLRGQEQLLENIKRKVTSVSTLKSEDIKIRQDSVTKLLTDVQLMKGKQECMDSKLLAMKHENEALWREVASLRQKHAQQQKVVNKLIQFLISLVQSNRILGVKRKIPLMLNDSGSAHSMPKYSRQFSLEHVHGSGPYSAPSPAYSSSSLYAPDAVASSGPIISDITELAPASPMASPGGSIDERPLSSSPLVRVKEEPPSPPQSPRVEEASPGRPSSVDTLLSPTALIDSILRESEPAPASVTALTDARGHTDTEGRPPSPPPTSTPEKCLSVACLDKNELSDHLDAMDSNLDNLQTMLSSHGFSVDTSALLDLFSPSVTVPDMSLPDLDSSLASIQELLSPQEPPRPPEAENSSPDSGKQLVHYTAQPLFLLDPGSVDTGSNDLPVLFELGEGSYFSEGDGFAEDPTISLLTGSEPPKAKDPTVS
# How it was run: as §1
# [4] = target: T2, SPIC (Homo sapiens, UniProt Q8N5J4 1-248); settings: protein: recombinant; tags: N-terminal GST; dsDNA, one strand shown
# T2 sequence: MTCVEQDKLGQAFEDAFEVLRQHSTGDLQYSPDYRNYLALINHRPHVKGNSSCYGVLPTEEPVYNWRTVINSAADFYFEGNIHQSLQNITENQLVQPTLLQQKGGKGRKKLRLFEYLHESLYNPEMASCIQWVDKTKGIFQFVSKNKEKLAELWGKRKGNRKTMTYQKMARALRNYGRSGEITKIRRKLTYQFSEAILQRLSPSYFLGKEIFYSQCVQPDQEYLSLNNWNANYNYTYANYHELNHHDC
# How it was run: as §1
# [5] = target: ELF4 (Homo sapiens, UniProt Q99607 1-663); settings: protein: recombinant; tags: N-terminal GST; dsDNA, one strand shown
# Chain of ELF4 (Q99607 whole entry): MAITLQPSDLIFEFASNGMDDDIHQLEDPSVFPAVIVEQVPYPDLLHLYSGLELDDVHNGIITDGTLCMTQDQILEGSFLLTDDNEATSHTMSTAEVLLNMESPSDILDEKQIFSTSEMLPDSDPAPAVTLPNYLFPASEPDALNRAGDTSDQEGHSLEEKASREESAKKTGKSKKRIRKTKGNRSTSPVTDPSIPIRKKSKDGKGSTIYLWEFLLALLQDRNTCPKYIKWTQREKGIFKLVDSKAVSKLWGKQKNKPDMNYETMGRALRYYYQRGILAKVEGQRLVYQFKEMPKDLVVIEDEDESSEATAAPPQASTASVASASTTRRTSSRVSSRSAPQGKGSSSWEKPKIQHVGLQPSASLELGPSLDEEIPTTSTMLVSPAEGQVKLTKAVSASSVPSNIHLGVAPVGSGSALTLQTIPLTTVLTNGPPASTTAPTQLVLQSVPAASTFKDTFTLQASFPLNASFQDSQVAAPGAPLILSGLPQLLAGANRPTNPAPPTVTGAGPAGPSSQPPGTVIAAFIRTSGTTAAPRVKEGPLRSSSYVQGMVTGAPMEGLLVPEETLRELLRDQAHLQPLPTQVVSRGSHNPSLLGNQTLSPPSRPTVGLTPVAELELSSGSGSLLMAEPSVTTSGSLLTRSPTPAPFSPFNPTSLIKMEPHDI
# How it was run: as §1
# [6] = target: T3, ELK4 (Homo sapiens, UniProt P28324-2 1-405); settings: protein: recombinant; tags: N-terminal GST; dsDNA, one strand shown
# T3 sequence: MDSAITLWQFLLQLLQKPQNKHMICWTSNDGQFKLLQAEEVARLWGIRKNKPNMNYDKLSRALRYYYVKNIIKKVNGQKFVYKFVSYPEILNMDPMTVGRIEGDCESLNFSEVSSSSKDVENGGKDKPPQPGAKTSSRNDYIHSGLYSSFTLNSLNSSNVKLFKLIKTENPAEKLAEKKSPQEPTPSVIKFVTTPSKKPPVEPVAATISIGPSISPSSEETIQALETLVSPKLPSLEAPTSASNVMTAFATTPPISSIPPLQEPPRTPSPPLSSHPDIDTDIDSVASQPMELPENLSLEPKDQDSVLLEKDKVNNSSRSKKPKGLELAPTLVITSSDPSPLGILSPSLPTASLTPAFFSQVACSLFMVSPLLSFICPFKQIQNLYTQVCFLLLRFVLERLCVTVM
# How it was run: as §1
# [7] = target: T4, ETV2 (Homo sapiens, UniProt O00321 1-342); settings: protein: recombinant; tags: N-terminal GST; dsDNA, one strand shown
# T4 sequence: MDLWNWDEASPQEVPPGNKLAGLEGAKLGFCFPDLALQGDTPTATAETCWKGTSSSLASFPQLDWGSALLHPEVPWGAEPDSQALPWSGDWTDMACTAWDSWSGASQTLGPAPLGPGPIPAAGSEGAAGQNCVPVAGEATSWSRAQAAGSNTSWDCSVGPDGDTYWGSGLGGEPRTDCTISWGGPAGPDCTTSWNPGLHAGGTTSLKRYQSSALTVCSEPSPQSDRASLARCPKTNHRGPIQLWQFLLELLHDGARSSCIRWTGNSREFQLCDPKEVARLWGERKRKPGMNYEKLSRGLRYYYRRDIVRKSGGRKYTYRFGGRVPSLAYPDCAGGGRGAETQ
# How it was run: as §1
# [8] = target: T5, ELF3 (Homo sapiens, UniProt P78545 1-371); settings: protein: recombinant; tags: N-terminal GST; dsDNA, one strand shown
# T5 sequence: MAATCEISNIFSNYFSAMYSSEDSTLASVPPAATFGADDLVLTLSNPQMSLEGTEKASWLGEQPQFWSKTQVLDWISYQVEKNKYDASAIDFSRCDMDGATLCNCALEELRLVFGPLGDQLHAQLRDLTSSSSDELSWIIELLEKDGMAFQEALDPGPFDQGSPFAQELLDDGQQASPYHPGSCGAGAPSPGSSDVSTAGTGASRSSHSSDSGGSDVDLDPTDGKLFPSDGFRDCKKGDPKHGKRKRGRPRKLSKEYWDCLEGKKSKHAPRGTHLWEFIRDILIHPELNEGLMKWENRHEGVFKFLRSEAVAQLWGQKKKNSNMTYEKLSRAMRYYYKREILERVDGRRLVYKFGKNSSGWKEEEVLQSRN
# How it was run: as §1
# [9] = target: CRX (Homo sapiens, UniProt O43186 1-299); settings: protein: recombinant; tags: N-terminal GST; dsDNA, one strand shown
# Chain of CRX (O43186 whole entry): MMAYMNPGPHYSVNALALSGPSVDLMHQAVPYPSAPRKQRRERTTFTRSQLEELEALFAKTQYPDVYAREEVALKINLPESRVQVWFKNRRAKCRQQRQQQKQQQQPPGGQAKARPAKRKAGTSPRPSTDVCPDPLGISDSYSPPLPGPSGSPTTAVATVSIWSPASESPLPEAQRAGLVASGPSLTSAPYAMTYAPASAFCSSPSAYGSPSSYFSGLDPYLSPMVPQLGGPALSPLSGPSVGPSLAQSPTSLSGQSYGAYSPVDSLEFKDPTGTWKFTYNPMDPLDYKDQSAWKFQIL
# How it was run: as §1
# [10] = target: ETV1 (Homo sapiens, UniProt P50549 1-477); settings: protein: recombinant; tags: N-terminal GST; dsDNA, one strand shown
# Chain of ETV1 (P50549 whole entry): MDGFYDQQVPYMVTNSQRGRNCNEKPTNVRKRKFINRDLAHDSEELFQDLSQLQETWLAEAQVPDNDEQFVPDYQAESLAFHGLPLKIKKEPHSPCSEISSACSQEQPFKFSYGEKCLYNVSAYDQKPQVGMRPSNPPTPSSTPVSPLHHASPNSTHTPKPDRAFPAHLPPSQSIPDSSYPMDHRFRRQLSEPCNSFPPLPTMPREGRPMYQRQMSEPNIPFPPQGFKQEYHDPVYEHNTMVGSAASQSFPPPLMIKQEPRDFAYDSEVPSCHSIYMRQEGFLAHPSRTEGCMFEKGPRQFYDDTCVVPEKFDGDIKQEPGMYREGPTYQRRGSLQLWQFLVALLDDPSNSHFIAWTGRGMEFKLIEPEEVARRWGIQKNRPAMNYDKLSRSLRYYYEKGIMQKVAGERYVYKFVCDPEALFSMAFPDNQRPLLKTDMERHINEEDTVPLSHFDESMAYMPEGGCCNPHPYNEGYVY
# How it was run: as §1
# [11] = target: T6, ERF (Homo sapiens, UniProt P50548 1-548); settings: protein: recombinant; tags: N-terminal GST; dsDNA, one strand shown
# T6 sequence: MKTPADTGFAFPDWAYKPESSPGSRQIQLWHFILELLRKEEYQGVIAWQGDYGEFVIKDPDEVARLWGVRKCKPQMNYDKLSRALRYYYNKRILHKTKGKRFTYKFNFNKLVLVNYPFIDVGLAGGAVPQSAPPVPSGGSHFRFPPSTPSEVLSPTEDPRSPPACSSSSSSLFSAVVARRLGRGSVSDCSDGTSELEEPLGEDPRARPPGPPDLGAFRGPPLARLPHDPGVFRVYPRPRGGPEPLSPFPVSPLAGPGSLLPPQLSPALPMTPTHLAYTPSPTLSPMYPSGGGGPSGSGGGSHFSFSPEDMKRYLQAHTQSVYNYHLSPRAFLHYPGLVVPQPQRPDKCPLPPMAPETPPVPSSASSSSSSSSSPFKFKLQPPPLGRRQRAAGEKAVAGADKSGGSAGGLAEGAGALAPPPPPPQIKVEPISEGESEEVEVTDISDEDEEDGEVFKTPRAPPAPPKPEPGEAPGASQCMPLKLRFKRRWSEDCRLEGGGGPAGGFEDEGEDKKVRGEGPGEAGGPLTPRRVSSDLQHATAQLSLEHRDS
# How it was run: as §1
# [12] = target: T7, ETV3L (Homo sapiens, UniProt Q6ZN32 1-361); settings: protein: recombinant; tags: N-terminal GST; dsDNA, one strand shown
# T7 sequence: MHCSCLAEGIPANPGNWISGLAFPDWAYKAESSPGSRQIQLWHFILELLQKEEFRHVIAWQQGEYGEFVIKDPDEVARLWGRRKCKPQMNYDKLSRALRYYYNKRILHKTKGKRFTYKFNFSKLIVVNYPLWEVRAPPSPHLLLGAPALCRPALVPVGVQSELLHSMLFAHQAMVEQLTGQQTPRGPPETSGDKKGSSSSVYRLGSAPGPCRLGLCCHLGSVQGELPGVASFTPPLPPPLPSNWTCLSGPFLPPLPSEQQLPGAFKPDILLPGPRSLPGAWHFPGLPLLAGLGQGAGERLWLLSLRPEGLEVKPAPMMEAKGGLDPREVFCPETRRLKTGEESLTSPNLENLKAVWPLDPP
# How it was run: as §1
# [13] = target: T8, ETS2 (Homo sapiens, UniProt P15036 1-469); settings: protein: recombinant; tags: N-terminal GST; dsDNA, one strand shown
# T8 sequence: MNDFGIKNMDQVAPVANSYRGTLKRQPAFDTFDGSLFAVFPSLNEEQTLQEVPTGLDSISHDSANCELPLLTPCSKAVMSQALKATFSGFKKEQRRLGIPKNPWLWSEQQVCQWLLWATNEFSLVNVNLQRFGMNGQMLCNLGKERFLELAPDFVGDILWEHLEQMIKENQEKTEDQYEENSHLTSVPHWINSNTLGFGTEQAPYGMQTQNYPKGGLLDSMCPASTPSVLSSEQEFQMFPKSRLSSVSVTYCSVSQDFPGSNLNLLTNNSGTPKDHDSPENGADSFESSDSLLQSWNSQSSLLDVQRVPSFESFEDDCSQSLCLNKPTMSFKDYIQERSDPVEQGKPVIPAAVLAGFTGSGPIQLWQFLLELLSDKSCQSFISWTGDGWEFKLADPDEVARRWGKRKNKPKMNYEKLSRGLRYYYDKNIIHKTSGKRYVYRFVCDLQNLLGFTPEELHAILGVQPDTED
# How it was run: as §1
# [14] = target: T9, SPDEF (Homo sapiens, UniProt O95238 1-335); settings: protein: recombinant; tags: N-terminal GST; dsDNA, one strand shown
# T9 sequence: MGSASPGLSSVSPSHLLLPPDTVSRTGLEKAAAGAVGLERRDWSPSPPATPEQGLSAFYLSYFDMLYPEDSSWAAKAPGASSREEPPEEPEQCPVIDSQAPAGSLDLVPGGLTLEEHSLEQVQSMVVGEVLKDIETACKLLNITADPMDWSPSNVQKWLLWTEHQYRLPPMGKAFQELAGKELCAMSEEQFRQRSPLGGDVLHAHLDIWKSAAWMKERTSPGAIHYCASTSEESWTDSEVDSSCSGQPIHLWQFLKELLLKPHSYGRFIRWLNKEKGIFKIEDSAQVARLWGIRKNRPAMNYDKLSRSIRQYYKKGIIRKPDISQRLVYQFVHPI
# How it was run: as §1
# [15] = target: T10, ETV7 (Homo sapiens, UniProt Q9Y603 1-341); settings: protein: recombinant; tags: N-terminal GST; dsDNA, one strand shown
# T10 sequence: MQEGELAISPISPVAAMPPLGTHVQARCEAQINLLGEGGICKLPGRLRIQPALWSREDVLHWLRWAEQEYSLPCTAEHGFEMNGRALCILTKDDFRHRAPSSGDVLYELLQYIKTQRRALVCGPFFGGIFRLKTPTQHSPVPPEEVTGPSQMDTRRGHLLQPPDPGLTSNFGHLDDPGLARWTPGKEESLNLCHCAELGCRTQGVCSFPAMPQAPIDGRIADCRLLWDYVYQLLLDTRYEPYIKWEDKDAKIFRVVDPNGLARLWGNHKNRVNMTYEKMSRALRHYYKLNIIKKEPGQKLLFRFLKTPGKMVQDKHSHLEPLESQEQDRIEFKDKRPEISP
# How it was run: as §1
# [16] = target: T11, ELF5 (Homo sapiens, UniProt Q9UKW6-2 1-255); settings: protein: recombinant; tags: N-terminal GST; dsDNA, one strand shown
# T11 sequence: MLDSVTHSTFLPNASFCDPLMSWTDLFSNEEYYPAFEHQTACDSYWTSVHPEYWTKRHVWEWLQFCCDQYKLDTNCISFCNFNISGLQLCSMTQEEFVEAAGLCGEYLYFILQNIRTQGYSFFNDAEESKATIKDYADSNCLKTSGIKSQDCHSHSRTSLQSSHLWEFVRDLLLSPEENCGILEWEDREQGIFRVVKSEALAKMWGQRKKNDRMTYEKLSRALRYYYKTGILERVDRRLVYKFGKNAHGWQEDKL
# How it was run: as §1
# [17] = target: T12, ETV3 (Homo sapiens, UniProt P41162-2 1-143); settings: protein: recombinant; tags: N-terminal GST; dsDNA, one strand shown
# T12 sequence: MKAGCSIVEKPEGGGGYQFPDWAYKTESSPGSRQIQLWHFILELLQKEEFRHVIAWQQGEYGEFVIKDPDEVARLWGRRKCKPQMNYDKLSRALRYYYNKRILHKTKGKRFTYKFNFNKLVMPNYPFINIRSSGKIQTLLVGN
# How it was run: as §1
# [18] = target: ETV6 (Homo sapiens, UniProt P41212 1-452); settings: protein: recombinant; tags: N-terminal GST; dsDNA, one strand shown
# Chain of ETV6 (P41212 whole entry): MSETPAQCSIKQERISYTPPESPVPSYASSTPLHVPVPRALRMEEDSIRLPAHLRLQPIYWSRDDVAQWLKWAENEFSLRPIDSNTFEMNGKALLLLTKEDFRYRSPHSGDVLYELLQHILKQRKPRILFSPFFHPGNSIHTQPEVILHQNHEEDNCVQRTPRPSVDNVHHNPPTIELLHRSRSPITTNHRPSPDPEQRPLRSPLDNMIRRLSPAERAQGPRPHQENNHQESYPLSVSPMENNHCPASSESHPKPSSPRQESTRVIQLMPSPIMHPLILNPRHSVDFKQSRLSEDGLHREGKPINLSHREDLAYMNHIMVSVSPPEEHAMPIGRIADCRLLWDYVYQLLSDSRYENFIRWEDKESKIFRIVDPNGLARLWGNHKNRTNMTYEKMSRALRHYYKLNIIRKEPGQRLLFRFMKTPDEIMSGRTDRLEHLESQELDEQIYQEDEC
# How it was run: as §1
sequence,measurement,setting,value
CCTCTC,binding signal,[1],"1.36 fold enrichment (6-mer frequency, TF over GST control)"
same,binding signal,[2],"1.34 fold enrichment (6-mer frequency, TF over GST control)"
same,binding signal,[3],"1.23 fold enrichment (6-mer frequency, TF over GST control)"
same,binding signal,[4],"1.46 fold enrichment (6-mer frequency, TF over GST control)"
same,binding signal,[5],"1.48 fold enrichment (6-mer frequency, TF over GST control)"
same,binding signal,[6],"1.36 fold enrichment (6-mer frequency, TF over GST control)"
same,binding signal,[7],"1.44 fold enrichment (6-mer frequency, TF over GST control)"
same,binding signal,[8],"1.5 fold enrichment (6-mer frequency, TF over GST control)"
same,binding signal,[9],"1.16 fold enrichment (6-mer frequency, TF over GST control)"
same,binding signal,[10],"1.42 fold enrichment (6-mer frequency, TF over GST control)"
same,binding signal,[11],"1.4 fold enrichment (6-mer frequency, TF over GST control)"
same,binding signal,[12],"1.41 fold enrichment (6-mer frequency, TF over GST control)"
same,binding signal,[13],"1.34 fold enrichment (6-mer frequency, TF over GST control)"
same,binding signal,[14],"1.39 fold enrichment (6-mer frequency, TF over GST control)"
same,binding signal,[15],"1.44 fold enrichment (6-mer frequency, TF over GST control)"
same,binding signal,[16],"1.41 fold enrichment (6-mer frequency, TF over GST control)"
same,binding signal,[17],"1.44 fold enrichment (6-mer frequency, TF over GST control)"
same,binding signal,[18],"1.5 fold enrichment (6-mer frequency, TF over GST control)"
